In PubChem BioAssay AID1159580 (chemical genetic matrix, 2015):
In all, about 5,500 compounds went through this assay and about 2,000 (36%) were called active. Inconclusive results (about 18%) are left out. Rule as the data show it: active = normalized growth mostly below about 0.91 (no sharp cut-off); inconclusive = no clear call, values can overlap the other calls; inactive = mostly above about 0.92. Some of the results follow.

Test: chemical genetic growth profiling, strain panel (AID 1159580);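 also: tested at 20 µM; growth read once vehicle control cultures reached saturation at 30 °C; 1 = growth at the plate median or of vehicle wells; lower values mean less growth of the strain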
Conditions: growth OD

Measured: normalized growth

C=C[C@H]1CN2CC[C@H]1C[C@H]2[C@H](O)c1ccnc2ccccc12
inactive: S. cerevisiae deletion strains, locus YJR075W, strain HOC1, active compounds read low 1.02 | S. cerevisiae deletion strains, locus YKL009W, strain mrt4, active compounds read low 1.01 | S. cerevisiae deletion strains, locus YKL068W, active compounds read low 0.982 | S. cerevisiae deletion strains, locus YKL085W, strain MDH1 (second series), active compounds read low 0.991 | S. cerevisiae deletion strains, locus YKL085W, strain MDH1, active compounds read low 0.991 | S. cerevisiae deletion strains, locus YKL160W, strain elf1, active compounds read low 0.989 | S. cerevisiae deletion strains, locus YKL190W, strain CNB1, active compounds read low 0.986 | S. cerevisiae deletion strains, locus YKR001C, strain vps1, active compounds read low 0.967 | S. cerevisiae deletion strains, locus YKR026C, strain gcn3, active compounds read low 1 | S. cerevisiae deletion strains, locus YKR091W, strain srl3, active compounds read low 1 | S. cerevisiae deletion strains, locus YLL001W, strain dnm1, active compounds read low 0.972 | S. cerevisiae deletion strains, locus YLL026W, active compounds read low 0.994 | S. cerevisiae deletion strains, locus YLL041C, strain sdh2, active compounds read low 1 | S. cerevisiae deletion strains, locus YLR027C, strain aat2, active compounds read low 1 | S. cerevisiae deletion strains, locus YLR039C, strain RIC1, active compounds read low 0.99 | S. cerevisiae deletion strains, locus YLR058C, strain SHM2, active compounds read low 1 | S. cerevisiae deletion strains, locus YLR102C, strain apc9, active compounds read low 0.976 | S. cerevisiae deletion strains, locus YLR113W, strain HOG1, active compounds read low 0.941 | S. cerevisiae deletion strains, locus YLR221C, strain rsa3, active compounds read low 0.989 | S. cerevisiae deletion strains, locus YLR258W, strain gsy2, active compounds read low 1.01 | S. cerevisiae deletion strains, locus YLR262C, strain YPT6 (second series), active compounds read low 0.975 | S. cerevisiae deletion strains, locus YLR262C, strain YPT6, active compounds read low 0.966 | S. cerevisiae deletion strains, locus YLR268W, strain sec22, active compounds read low 0.981 | S. cerevisiae deletion strains, locus YLR320W, strain mms22, active compounds read low 0.999 | S. cerevisiae deletion strains, locus YLR330W, strain CHS5, active compounds read low 1 | S. cerevisiae deletion strains, locus YLR342W, strain FKS1 (second series), active compounds read low 0.995 | S. cerevisiae deletion strains, locus YLR342W, strain FKS1, active compounds read low 0.985 | S. cerevisiae deletion strains, locus YLR357W, strain rsc2, active compounds read low 0.986 | S. cerevisiae deletion strains, locus YLR370C, strain arc18, active compounds read low 0.995 | S. cerevisiae deletion strains, locus YLR371W, strain rom2, active compounds read low 0.967 | S. cerevisiae deletion strains, locus YLR384C, strain iki3, active compounds read low 0.988 | S. cerevisiae deletion strains, locus YLR418C, strain cdc73, active compounds read low 1.03 | S. cerevisiae deletion strains, locus YML016C, strain PPZ1, active compounds read low 1.01 | S. cerevisiae deletion strains, locus YML032C, strain rad52, active compounds read low 0.97 | S. cerevisiae deletion strains, locus YML120C, strain ndi1, active compounds read low 0.992 | S. cerevisiae deletion strains, locus YML124C, strain tub3, active compounds read low 0.975 | S. cerevisiae deletion strains, locus YMR058W, strain fet3, active compounds read low 0.983 | S. cerevisiae deletion strains, locus YMR078C, strain ctf18, active compounds read low 0.965 | S. cerevisiae deletion strains, locus YMR125W, strain sto1, active compounds read low 1 | S. cerevisiae deletion strains, locus YMR129W, active compounds read low 1 | S. cerevisiae deletion strains, locus YMR205C, strain PFK2, active compounds read low 1 | S. cerevisiae deletion strains, locus YMR223W, strain ubp8, active compounds read low 0.978 | S. cerevisiae deletion strains, locus YMR231W, strain pep5, active compounds read low 0.995 | S. cerevisiae deletion strains, locus YMR263W, strain SAP30, active compounds read low 0.987 | S. cerevisiae deletion strains, locus YMR307W, strain GAS1, active compounds read low 0.986 | S. cerevisiae deletion strains, locus YNL067W, strain RPL9B, active compounds read low 1.01 | S. cerevisiae deletion strains, locus YNL071W, strain lat1, active compounds read low 1 | S. cerevisiae deletion strains, locus YNL128W, strain TEP1, active compounds read low 1.03 | S. cerevisiae deletion strains, locus YNL153C, strain GIM3, active compounds read low 1.01 | S. cerevisiae deletion strains, locus YNL183C, strain NPR1, active compounds read low 0.927 | S. cerevisiae deletion strains, locus YNL209W, strain ssb2, active compounds read low 1.01 | S. cerevisiae deletion strains, locus YNL233W, strain BNI4, active compounds read low 0.999 | S. cerevisiae deletion strains, locus YNL248C, strain rpa49, active compounds read low 1.02 | S. cerevisiae deletion strains, locus YNL250W, strain rad50, active compounds read low 0.989 | S. cerevisiae deletion strains, locus YNL271C, strain bni1, active compounds read low 0.993 | S. cerevisiae deletion strains, locus YNL298W, strain CLA4, active compounds read low 0.98 | S. cerevisiae deletion strains, locus YNL307C, strain MCK1, active compounds read low 0.981 | S. cerevisiae deletion strains, locus YNL322C, strain KRE1 (second series), active compounds read low 0.99 | S. cerevisiae deletion strains, locus YNL322C, strain KRE1, active compounds read low 1 | S. cerevisiae deletion strains, locus YNR049C, strain mso1, active compounds read low 1 | S. cerevisiae deletion strains, locus YNR052C, strain pop2, active compounds read low 0.959 | S. cerevisiae deletion strains, locus YOL006C, strain TOP1, active compounds read low 1.07 | S. cerevisiae deletion strains, locus YOL012C, strain htz1 0.823 | S. cerevisiae deletion strains, locus YOL147C, strain pex11, active compounds read low 0.971 | S. cerevisiae deletion strains, locus YOR001W, strain rrp6, active compounds read low 0.978 | S. cerevisiae deletion strains, locus YOR061W, strain CKA2, active compounds read low 1.01 | S. cerevisiae deletion strains, locus YOR069W, strain VPS5, active compounds read low 1.01 | S. cerevisiae deletion strains, locus YOR070C, strain gyp1, active compounds read low 1 | S. cerevisiae deletion strains, locus YOR080W, strain dia2, active compounds read low 0.99 | S. cerevisiae deletion strains, locus YOR083W, strain WHI5, active compounds read low 0.948 | S. cerevisiae deletion strains, locus YOR106W, strain vam3, active compounds read low 0.994 | S. cerevisiae deletion strains, locus YOR136W, strain idh2, active compounds read low 0.973 | S. cerevisiae deletion strains, locus YOR144C, strain elg1, active compounds read low 0.972 | S. cerevisiae deletion strains, locus YOR184W, strain ser1, active compounds read low 0.977 | S. cerevisiae deletion strains, locus YOR231W, strain MKK1, active compounds read low 0.972 | S. cerevisiae deletion strains, locus YOR265W, strain rbl2, active compounds read low 0.994 | S. cerevisiae deletion strains, locus YOR270C, strain vph1, active compounds read low 1.02 | S. cerevisiae deletion strains, locus YOR290C, strain snf2, active compounds read low 0.996 | S. cerevisiae deletion strains, locus YOR316C, strain cot1, active compounds read low 0.984 | S. cerevisiae deletion strains, locus YPL051W, strain arl3, active compounds read low 1 | S. cerevisiae deletion strains, locus YPL055C, strain LGE1, active compounds read low 1.01 | S. cerevisiae deletion strains, locus YPL078C, strain atp4, active compounds read low 0.99 | S. cerevisiae deletion strains, locus YPL106C, strain sse1, active compounds read low 0.994 | S. cerevisiae deletion strains, locus YPL240C, strain hsp82, active compounds read low 1.01 | S. cerevisiae deletion strains, locus YPL241C, strain CIN2, active compounds read low 0.992 | S. cerevisiae deletion strains, locus YPL256C, strain CLN2, active compounds read low 0.97 | S. cerevisiae deletion strains, locus YPR119W, strain clb2, active compounds read low 0.98 | S. cerevisiae deletion strains, locus YPR141C, strain kar3, active compounds read low 0.983 | S. cerevisiae deletion strains, locus YPR163C, strain tif3, active compounds read low 0.977 | S. cerevisiae deletion strains, locus YPR167C, strain met16, active compounds read low 0.989 | S. cerevisiae deletion strains, strain wtn01, active compounds read low 0.976 | S. cerevisiae strains, strain wild type, active compounds read low 1
